{"source": "PubChem BioAssay AID1478", "about": "(National Center for Advancing Translational Sciences (NCATS), 2009)", "note": "Values joined by “and” are separate entries in the source; they are usually repeats but may differ in a detail not shown here. Identical values can stand only once. Hit rate of the full screen: of about 200,000 compounds, about 860 (0.43%) were called active. Shown is part of a subset that was picked to be rich in actives. Unmarked numbers belong to inactive results. Calls follow the shape of the dose curve; as a rule, active = well fitted inhibition curve with a large enough effect; inconclusive = small, poorly fitted or top-dose-only effect; inactive = flat fitted curve, though single readings scatter. Potency is read from the fitted curve at half-maximal effect."}
{"molecular_target": "Cruzipain (Trypanosoma cruzi) (UniProt P25779)", "sequence (P25779 123-467 limits assumed)": "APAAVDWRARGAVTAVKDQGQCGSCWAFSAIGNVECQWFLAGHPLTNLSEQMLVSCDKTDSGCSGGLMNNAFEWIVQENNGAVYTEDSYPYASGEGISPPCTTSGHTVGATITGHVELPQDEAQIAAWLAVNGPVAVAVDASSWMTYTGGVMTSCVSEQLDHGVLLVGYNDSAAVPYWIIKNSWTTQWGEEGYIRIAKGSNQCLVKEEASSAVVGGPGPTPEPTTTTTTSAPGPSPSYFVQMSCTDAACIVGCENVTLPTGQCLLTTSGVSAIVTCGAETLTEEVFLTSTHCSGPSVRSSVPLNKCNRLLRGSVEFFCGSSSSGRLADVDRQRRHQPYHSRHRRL", "experiment": "qHTS Assay for Promiscuous and Specific Inhibitors of Cruzain (with detergent); also: nearly all actives have a fitted effect of over 40% in size;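 as to max response, negative = inhibition: plate controls were neutral wells for no effect and buffer without enzyme for full effect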", "details": "purified cruzain, Z-FR-AMC fluorescence, 0.01% Triton", "method_in_brief": "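Steps: dispense cruzain (1.5 nM final) in acetate buffer pH 5.5 with DTT and 0.01% Triton X-100; pin-transfer compounds; incubate 15 min RT; add Z-FR-AMC (2 uM final); read fluorescence every 30 s, using the 60 s intensity change.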"}
{"smiles": "O=C(CCS(=O)(=O)c1ccc2c(c1)NC(=O)CO2)Nc1cccc(C(F)(F)F)c1", "max response, negative = inhibition": "-1.23%"}
{"smiles": "CCOc1ccc(CNC(=O)C2CCCN(c3nnc(C)c4c(C)n(-c5ccccc5)nc34)C2)cc1", "note": "(configuration not stated)", "max response, negative = inhibition": "-6.21%"}
{"smiles": "COc1ccccc1NC(=O)C(=O)c1cc(C)n(-c2ccccc2F)c1C", "max response, negative = inhibition": "-2.07%"}
{"smiles": "O=C(CC1N=C2c3ccccc3N=C(SCc3ccc(F)cc3)N2C1=O)NCc1cccs1", "note": "(configuration not stated)", "max response, negative = inhibition": "-4.42%"}
{"smiles": "COC(=O)c1scc(-c2ccc(C)cc2)c1S(=O)(=O)Nc1cc(Cl)c(OC)cc1OC", "max response, negative = inhibition": "-7.07%"}
{"smiles": "Nc1nc(SCc2ccccc2Cl)n[nH]1", "max response, negative = inhibition": "1.94%"}
{"smiles": "CN(c1ccc(C(=O)NCc2ccccn2)cc1)S(C)(=O)=O", "max response, negative = inhibition": "1.59%"}
{"smiles": "COc1ccc2c(Sc3ccc(C)cc3)c(C(=O)NC(C)c3ccccc3)[nH]c2c1", "note": "(configuration not stated)", "max response, negative = inhibition": "-7.2%"}
{"smiles": "COCCn1c(SCC(=O)c2cc(C)ccc2C)nc2cc(C(=O)NC3CCCC3)ccc2c1=O", "max response, negative = inhibition": "-0.0872%"}
{"smiles": "CCC(=O)NCCc1nc2ccccc2n1CC", "max response, negative = inhibition": "4.89%"}
{"smiles": "Clc1ccc(-c2nnc(SCc3nc4ccccc4s3)o2)cc1", "max response, negative = inhibition": "-2.22%"}
{"smiles": "Cc1ccc(CSc2nc3ccsc3c(=O)n2CCC(C)C)cc1", "max response, negative = inhibition": "-1.1%"}
{"smiles": "CCCCCn1c(CCNC(=O)c2ccc(F)cc2)nc2ccccc21", "Potency": "4.47 µM (active)"}
{"smiles": "CC(C)c1ccc(NC(=O)Cn2nnc(C(=O)NCCc3ccccc3)c2N)cc1", "max response, negative = inhibition": "0.0037%"}
{"smiles": "Cc1oc2ccc(O)c(CN3CCCCC3)c2c1C(=O)Nc1cccc(C(F)(F)F)c1", "max response, negative = inhibition": "-4.76%"}
{"smiles": "COc1cc(OC)c(N(C)C(=O)c2cc3c(=O)oc4ccccc4c3s2)cc1Cl", "max response, negative = inhibition": "-0.489%"}
{"smiles": "CC(=O)CCC(=O)c1ccc2ccccc2c1", "max response, negative = inhibition": "-3%"}
{"smiles": "CC(C)(C)c1ccc(C(=O)Nc2ccc3c(c2)CCCN3C(=O)c2cccs2)cc1", "max response, negative = inhibition": "-4.1%"}
{"smiles": "COCCNC(=O)COc1ccccc1C", "max response, negative = inhibition": "1.74%"}
{"smiles": "CCOC(=O)c1cccc(NC(=O)c2cc(CN3CCCC3)on2)c1", "max response, negative = inhibition": "-1.68%"}
{"smiles": "O=C(Nc1cc(C(F)(F)F)ccc1Cl)c1nc2ccccc2nc1N1CCCCC1", "max response, negative = inhibition": "2.61%"}
{"smiles": "CC(=O)NC1=NN(C(C)=O)C(C)(CCS(=O)(=O)c2ccc(Cl)c(Cl)c2)S1", "note": "(configuration not stated)", "max response, negative = inhibition": "-3.08%"}
{"smiles": "CCOC(=O)c1c(S(=O)(=O)NCC(=O)Nc2ccc(Cl)c(C(F)(F)F)c2)c(C)n(C)c1C", "max response, negative = inhibition": "-11.4%"}
{"smiles": "Cc1cccc(C(=O)NCCCN2CCCC2=O)c1", "max response, negative = inhibition": "6.06%"}
{"smiles": "O=C(CCc1nc(CN2CCN(S(=O)(=O)c3ccc(Br)cc3)CC2)no1)N1CCCCC1", "max response, negative = inhibition": "-0.641%"}
{"smiles": "COc1ccccc1-n1c(-c2ccc(C)cc2)cn2c3c(=O)n(C)c(=O)n(C)c3nc12", "max response, negative = inhibition": "0.477%"}
{"smiles": "COc1cccc(C(=O)NCC(=O)OCc2cc(=O)n3ccsc3n2)c1", "max response, negative = inhibition": "-1.65%"}
{"smiles": "C=CC(=O)c1ccc2ccccc2c1", "Potency": "3.98 µM (active)"}
{"smiles": "COc1ccc(CC(=O)NCCc2sc3nc(-c4ccc(OC)cc4)nn3c2C)cc1", "max response, negative = inhibition": "-3.58%"}
{"smiles": "O=C(/C=C/c1ccccc1)c1ccccc1O", "max response, negative = inhibition": "-1.13% and 3.47%"}
{"smiles": "COc1cccc(-c2cc(C(=O)Nc3ccc(C)cc3)[nH]n2)c1", "max response, negative = inhibition": "-0.83%"}
{"smiles": "COc1cc(Cl)c(NC(=O)C(NS(=O)(=O)c2cccs2)C(C)C)c(OC)c1", "note": "(configuration not stated)", "max response, negative = inhibition": "-0.797%"}
{"smiles": "Cc1ccc(-c2cnc(C3CC3)o2)cc1S(=O)(=O)Nc1cccc(C)c1C", "max response, negative = inhibition": "-6.32%"}
{"smiles": "Cc1ccccc1OCC(=O)NCC(=O)OCC(=O)c1ccc2ccccc2c1", "Potency": "5.01 µM (active)"}
{"smiles": "Cc1ccc(-c2onc(C)c2C)cc1S(=O)(=O)Nc1ccccn1", "max response, negative = inhibition": "-0.474%"}
{"smiles": "CC(C)Oc1c(Br)cc(Br)cc1/C=N/NC(N)=S", "Potency": "0.708 µM (active)"}
{"smiles": "CCCn1c(-c2ccc(F)cc2)nc2c(NCC3CCCN3CC)nc(C)nc21", "note": "(configuration not stated)", "max response, negative = inhibition": "-1.1%"}
{"smiles": "Cc1nn(C(=O)c2c(F)cccc2F)c(C)c1S(=O)(=O)N1CCOCC1", "max response, negative = inhibition": "0.43%"}
{"smiles": "CCn1c(=N)c(S(=O)(=O)c2ccc(F)cc2)cc2c(=O)n3ccccc3nc21", "Potency": "22.4 µM (active)"}
{"smiles": "O=C(CNC(=O)c1ccco1)OCC(=O)c1ccccc1", "max response, negative = inhibition": "-1.99%"}
{"smiles": "Cc1cc(-c2ccc(C)c(S(=O)(=O)N3c4ccccc4CC3C)c2)on1", "note": "(configuration not stated)", "max response, negative = inhibition": "-1.84%"}
{"smiles": "c1ccc(CSc2nnc(-c3ccco3)c(-c3ccco3)n2)cc1", "Potency": "14.1 µM (active)"}
{"smiles": "COc1ccccc1CNC(=O)c1ccc(CS(=O)c2ccccc2Cl)o1", "note": "(configuration not stated)", "max response, negative = inhibition": "-8.94%"}
{"smiles": "COc1ccc(OC)c(-n2nnc(-c3nc(-c4cc(OC)c(OC)c(OC)c4)no3)c2C)c1", "max response, negative = inhibition": "2.73%"}
{"smiles": "Nc1cc(=O)nc(SCc2ccccc2)n1Cc1ccco1", "max response, negative = inhibition": "-10.9%"}
{"smiles": "CC(=O)c1nn(-c2ccc(OC(F)(F)F)cc2)nc1Nc1ccccc1", "max response, negative = inhibition": "1.04%"}
{"smiles": "CCOc1ccc(NC(=O)c2cc3c(=O)n(Cc4cccs4)ccc3nc2C)cc1", "max response, negative = inhibition": "-4.36%"}
